Drawing on PubChem BioAssay (NCATS), this text covers Potency for ten molecules.

A short description of assay [1]: Quantitative High-Throughput drug screen in 47 multiple myeloma cell lines against the NCATS MIPE library collection: Delta47_JCRB cell viability assay (AID 1918925; also: nearly all actives have a fitted effect of over 45% in size). In a few lines: (§1)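 Primary qHTS used for cherry-picking: cells at 500/well, library compounds for 48 h (37C, 5% CO2), luminescent ATP assay.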
A short description of assay [2]: Quantitative High-Throughput drug screen in 47 multiple myeloma cell lines against the NCATS MIPE library collection: EJM_DSMZ cell viability assay (AID 1918926; also: nearly all actives have a fitted effect of over 30% in size). In a few lines: as §1
Assay [3] can be described thus: Quantitative High-Throughput drug screen in 47 multiple myeloma cell lines against the NCATS MIPE library collection: AMO1_DSMZ cell viability assay (AID 1918927; also: nearly all actives have a fitted effect of over 30% in size). In a few lines:
as §1

Assay [4] in a line: Quantitative High-Throughput drug screen in 47 multiple myeloma cell lines against the NCATS MIPE library collection: ARP1_JJKsccF8 cell viability assay (AID 1918928; also: nearly all actives have a fitted effect of over 40% in size). In a few lines:
(§2)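 CellTiter-Glo luminescence after 48 h exposure gives viability, scaled between DMSO-only (100%) and media-only (0%) controls. Library compounds are pinned onto 500 myeloma cells per well, incubated at 37C with 5% CO2.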

Assay [5] is described as follows: Quantitative High-Throughput drug screen in 47 multiple myeloma cell lines against the NCATS MIPE library collection: ARD_JJKsccE7 cell viability assay (AID 1918929). In a few lines:
as §1

Assay [6] is described as follows: Quantitative High-Throughput drug screen in 47 multiple myeloma cell lines against the NCATS MIPE library collection: KHM11_PLB cell viability assay (AID 1918962). Also: nearly all actives have a fitted effect of over 35% in size. In a few lines:
(§3)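 Relative luminescence from CellTiter-Glo served as the viability signal, referenced to DMSO-treated (100%) and cell-free medium (0%) controls. Treatment lasted 48 hours at 37C with 500 cells per well.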

Assay [7] can be described thus: Quantitative High-Throughput drug screen in 47 multiple myeloma cell lines against the NCATS MIPE library collection: JIM3_ECACC cell viability assay (AID 1918963; also: nearly all actives have a fitted effect of over 35% in size). In a few lines:
as §3

Assay [8] is described as follows: Quantitative High-Throughput drug screen in 47 multiple myeloma cell lines against the NCATS MIPE library collection: JIM1_ECACC cell viability assay (AID 1918964). In a few lines: as §1
Assay [9] is described as follows: Quantitative High-Throughput drug screen in 47 multiple myeloma cell lines against the NCATS MIPE library collection: INA6_PLB cell viability assay (AID 1918965; also: nearly all actives have a fitted effect of over 55% in size). In a few lines:
as §3

Assay [10] in a line: Quantitative High-Throughput drug screen in 47 multiple myeloma cell lines against the NCATS MIPE library collection: H1112_PLB cell viability assay (AID 1918967; also: nearly all actives have a fitted effect of over 30% in size). In a few lines: as §1
A short description of assay [11]: Quantitative High-Throughput drug screen in 47 multiple myeloma cell lines against the NCATS MIPE library collection: KMS12BM_JCRB cell viability assay (AID 1918971). Also: nearly all actives have a fitted effect of over 35% in size. In a few lines:
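qHTS of the MIPE 4.0 collection: 500 myeloma cells/well, 48 h drug exposure at 37C in 5% CO2, then CellTiter-Glo for 5 min at room temperature before luminescence reading.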

A short description of assay [12]: Quantitative High-Throughput drug screen in 47 multiple myeloma cell lines against the NCATS MIPE library collection: KMS12PE_JCRB cell viability assay (AID 1918972). Also: nearly all actives have a fitted effect of over 30% in size. In a few lines: as §3
Assay [13] in a line: Quantitative High-Throughput drug screen in 47 multiple myeloma cell lines against the NCATS MIPE library collection: KMS20_JCRB cell viability assay (AID 1918973). Also: nearly all actives have a fitted effect of over 45% in size. In a few lines:
as §1

A short description of assay [14]: Quantitative High-Throughput drug screen in 47 multiple myeloma cell lines against the NCATS MIPE library collection: KMM1_JCRB cell viability assay (AID 1918960). Also: nearly all actives have a fitted effect of over 30% in size. In a few lines:
as §2

A short description of assay [15]: Quantitative High-Throughput drug screen in 47 multiple myeloma cell lines against the NCATS MIPE library collection: JJN3_DSMZ cell viability assay (AID 1918966; also: nearly all actives have a fitted effect of over 50% in size). In a few lines: as §1
Assay [16] is described as follows: Quantitative High-Throughput drug screen in 47 multiple myeloma cell lines against the NCATS MIPE library collection: Karpas620_DSMZ cell viability assay (AID 1918959). Also: nearly all actives have a fitted effect of over 30% in size. In a few lines: as §3
Assay [17] is described as follows: Quantitative High-Throughput drug screen in 47 multiple myeloma cell lines against the NCATS MIPE library collection: Karpas25_ECACC cell viability assay (AID 1918968; also: nearly all actives have a fitted effect of over 35% in size). In a few lines: as §1
A short description of assay [18]: Quantitative High-Throughput drug screen in 47 multiple myeloma cell lines against the NCATS MIPE library collection: Karpas417_ECACC cell viability assay (AID 1918961). Conditions: Karpas417 myeloma viability, CellTiter-Glo ATP luminescence, 48 h; viability (% of DMSO): at 45.8 µM (top of the series). In a few lines:
as §3
A general note: Cellular ATP, detected with luciferase, serves as a proxy for viable cell number.

Assay [19] in a line: Quantitative High-Throughput drug screen in 47 multiple myeloma cell lines against the NCATS MIPE library collection: KMS21BM_JCRB cell viability assay (AID 1918974). To be noted: ATP luminescence, 48 h; viability: at 45.8 µM (top of the series) unless noted. In a few lines:
as §1

Assay [20] is described as follows: Quantitative High-Throughput drug screen in 47 multiple myeloma cell lines against the NCATS MIPE library collection: KMS27_JCRB cell viability assay (AID 1918970). Also: nearly all actives have a fitted effect of over 30% in size. In a few lines:
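Luminescent ATP read-out (CellTiter-Glo, 5 min at room temperature) after 48 h compound exposure of 500 KMS27_JCRB cells per well; DMSO wells define full viability and media-only wells zero.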

Each structure is given as a SMILES string. Records with an inconclusive call do not appear. Activity calls are given as the source filed them. Calls follow the shape of the dose curve; as a rule, active = well fitted curve in the direction sought with a large enough effect; inconclusive = small, poorly fitted or top-dose-only effect, or another doubt; inactive = no such curve, though single readings can be large; an effect the other way counts as inactive or inconclusive.
Potency is read from the fitted curve at half-maximal effect.

Turning to `Cc1cn2c(-c3cn[nH]c3)cnc2c(Nc2ccc(C(=O)N3CCNCC3)cc2F)n1`, the Potency is 7430 nM (active) in [1]; 18700 nM (active) in [2]; 23500 nM (active) in assay [4]; 5900 nM (active) in assay [5]; 16600 nM (active) in [6]; 23500 nM (active) in assay [7]. Further, the Potency in assay [8] is 2090 nM (active); in assay [9], 16600 nM (active); in [10] it was 20900 nM (active); in assay [11], 14800 nM (active); in [12] it was 5260 nM (active); in [13] it was 18700 nM (active). The Potency result in assay [3] was “inactive”.

Consider `COc1ccc(C(=O)CC2(O)C(=O)Nc3c(Cl)ccc(Cl)c32)cc1` (stereo unspecified), for which the Potency in assay [1] was 3720 nM (active); in [2], 3320 nM (active); in [3], 526 nM (active); in assay [4] it was 3720 nM (active); in [5] it was 1320 nM (active); in assay [14] it was 1180 nM (active). For the same molecule, the Potency in [7] is 2350 nM (active); in assay [8], 1050 nM (active); in assay [9], 2350 nM (active); in assay [15], 6620 nM (active); in assay [10], 13200 nM (active); in [11] it was 2090 nM (active). Moreover, the Potency result in assay [6] was “inactive”.

For `CC(NCc1ccc2c(c1)nc(NC(=O)c1ccc(-c3cn[nH]c3)s1)n2CC(C)(C)O)C(C)(C)C` (stereo unspecified), the Potency is 83.3 nM (active) in assay [1]; 372 nM (active) in assay [2]; 166 nM (active) in [3]; 418 nM (active) in assay [4]; 296 nM (active) in assay [5]; 264 nM (active) in assay [16]. The Potency was 235 nM (active) in assay [14]; 93.5 nM (active) in [6]; 209 nM (active) in assay [7]; 46.9 nM (active) in [8]; 264 nM (active) in assay [15]; 469 nM (active) in assay [10]. The Potency is 264 nM (active) in [17], 1050 nM (active) in [11], 264 nM (active) in [12] and 235 nM (active) in assay [13].

For `NCC(=O)Nc1ccc(-n2nc(C(F)(F)F)cc2-c2ccc3c(ccc4ccccc43)c2)cc1`, the Potency was 18700 nM (active) in assay [1]; 23500 nM (active) in [2]; 66.2 nM (active) in [3]; 23500 nM (active) in assay [4]; 148 nM (active) in assay [5]; 5260 nM (active) in assay [14]. For the same molecule, the Potency was 26400 nM (active) in [6]; 18700 nM (active) in [7]; 18700 nM (active) in assay [9]; 20900 nM (active) in [15]; 20900 nM (active) in assay [10]; 16600 nM (active) in assay [17]. In addition, the Potency in [12] is 526 nM (active); in [13] it was 9350 nM (active). Moreover, the Potency result in assay [16] is “inactive”.

With `CC[C@@H]1C(=O)N(C)c2cnc(Nc3ccc(C(=O)NC4CCC(N5CCN(CC6CC6)CC5)CC4)cc3OC)nc2N1C(C)C` (stereo partly specified), the Potency in assay [1] is 1480 nM (active); in assay [2], 743 nM (active); in [3] it was 118 nM (active); in assay [4], 132 nM (active); in assay [5] it was 83.3 nM (active); in assay [14] it was 52.6 nM (active). In addition, the Potency in assay [18] is 3320 nM (active); in assay [6] it was 8330 nM (active); in [7] it was 41.8 nM (active); in [9], 187 nM (active); in assay [15], 2640 nM (active); in [17], 5260 nM (active). The Potency is 74.3 nM (active) in [11], 2960 nM (active) in assay [12], 4180 nM (active) in [13] and 935 nM (active) in assay [19].

Turning to `COc1cc(C)c(Sc2cnc(NC(=O)c3ccc(CNC(C)C(C)C)cc3)s2)cc1C(=O)N1CCN(C(C)=O)CC1` (stereo unspecified), the Potency was 2350 nM (active) in assay [1]; 16600 nM (active) in [2]; 16600 nM (active) in assay [4]; 18700 nM (active) in assay [6]; 4180 nM (active) in assay [7]; 18700 nM (active) in assay [9]. The Potency is 16600 nM (active) in assay [15], 14800 nM (active) in assay [10], 4690 nM (active) in [17] and 14800 nM (active) in assay [11]. For the same molecule, the Potency result in [3], in [16], in assay [14], in [8] and in [12] was “inactive” each time.

Turning to `CCCNC(=O)Nc1ccc(Oc2ncnc3cc(OC)c(OC)cc23)cc1Cl`, the Potency entry in assay [1], in assay [2], in [3], in assay [4], in assay [16] and in assay [7] was “inactive” in each case. Besides, the Potency result in [8], in [9], in assay [15], in [10], in [17] and in [12] was “inactive” throughout. Besides, the Potency in assay [11] is 18700 nM (active).

Regarding `COc1cccc(-c2ccc(NC(=O)C3=C(C(=O)O)CCC3)c(F)c2)c1`, the Potency entry in assay [1], in [2], in assay [16] and in assay [10] was “inactive” each time. In addition, the Potency in assay [3] was 6620 nM (active); in assay [4], 16600 nM (active); in assay [7] it was 23500 nM (active); in assay [9], 4690 nM (active); in assay [11], 20900 nM (active); in assay [12], 2960 nM (active).

Consider `Cc1cc(Nc2cc(N3CCN(C)CC3)nc(Sc3ccc(NC(=O)C4CC4)cc3)n2)n[nH]1`, for which the Potency in [1] was 3720 nM (active); in assay [2] it was 14800 nM (active); in assay [3], 372 nM (active); in assay [4], 7430 nM (active); in assay [16] it was 33.2 nM (active); in [14], 5900 nM (active). In addition, the Potency is 7430 nM (active) in [18]; 1320 nM (active) in assay [6]; 5260 nM (active) in assay [7]; 6620 nM (active) in assay [8]; 16600 nM (active) in [15]; 11.8 nM (active) in assay [20]. For the same molecule, the Potency is 166 nM (active) in [12] and 4690 nM (active) in [13].

Take `CC(C)c1cc(C(=O)N2Cc3ccc(CN4CCN(C)CC4)cc3C2)c(O)cc1O`: the Potency is 296 nM (active) in assay [1]; 1480 nM (active) in [2]; 132 nM (active) in [3]; 209 nM (active) in assay [4]; 166 nM (active) in [16]; 105 nM (active) in [14]. Moreover, the Potency in assay [6] was 93.5 nM (active); in [7], 187 nM (active); in [8] it was 74.3 nM (active); in [15] it was 209 nM (active); in [10] it was 5260 nM (active); in assay [17], 166 nM (active). The Potency in assay [20] is 132 nM (active); in assay [11], 264 nM (active); in assay [12], 118 nM (active); in assay [13] it was 187 nM (active).
